# An excerpt weighted towards active compounds, which were near 1.2% of everything screened.
# EPAC1 antag = blocks human EPAC1 exchange factor | O95398 | EPAC1 GEF assay, Rap1b-BODIPY-GDP exchange fluorescence | Potency, µM (highest dose often 115 µM), without a hit: top-dose activity change, negative = inhibition, actives largely listed as inhibitors | 360,000 compounds, 0.14% hits;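 further: plate controls were vehicle for no effect and positive control for full effect; nearly all actives have a fitted effect of over 50% in size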
# VDR inh = vitamin D3 receptor (human) inhibition. Potency, µM, for the others: max response, negative = inhibition, hits mostly inhibitors. VDR-SRC2-3 peptide fluorescence polarization, 2 h. 400,000 compounds, 0.93% hits; further: on the % scale 0 is the no-effect control and ±100 the full control effect
#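 Compounds are added to VDR with labelled SRC2-3 coactivator peptide and held 2 h at room temperature. Inhibition of the VDR–peptide interaction is then read as a change in fluorescence polarization.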
# EPAC1 ag = EPAC1 (human) agonism. O95398. EPAC1 agonist qHTS, biochemical assay; response scale: 100% = response to 6.5 mM cAMP. Potency, µM (doses to about 154 µM), for the others: top-dose activation, hits mostly activators. 360,000 compounds, 0.073% hits. AID 720707; further: nearly all actives have a fitted effect of over 60% in size
#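 EPAC1 100 nM, Rap1B–BODIPY-GDP 250 nM, unlabeled GDP 50 uM; compound titration; 5 min RT; kinetic read ex480/em540 at 5-min intervals ×30 min; data normalized to 6.5 mM cAMP agonist control.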
# EPAC2 agonist = activates human EPAC2 exchange factor; 360,000 compounds, 0.079% hits; AID 720711; Potency, µM (titrated, usually from 154 µM), inactives show at the top dose activation, usual class: activators; EPAC2 activation, biochemical qHTS; response scale: 100% = 6.5 mM cAMP response; further: nearly all actives have a fitted effect of over 50% in size
#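 Setup: EPAC2 100 nM, labeled Rap1B complex 250 nM, free GDP 50 uM. Compound titrations pinned in, brief spin, 5 min room temperature incubation. Kinetic fluorescence read over 30 min, normalized to 6.5 mM cAMP.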
# EPAC2 antag = blocks human EPAC2 exchange factor | Potency, µM (highest dose often 114 µM), for inactives: at the top dose activity, negative = inhibition, actives largely listed as inhibitors | 360,000 compounds, 0.18% hits | Q8WZA2 | EPAC2 GEF exchange of Rap1B-BODIPY-GDP, fluorescence | AID 720708; further: on the % scale 0 is the no-effect control and ±100 the full control effect; nearly all actives have a fitted effect of over 45% in size
# USP1 inh = inhibitors of human USP1/UAF1 deubiquitinase. O94782. recombinant USP1/UAF1, Ub-Rhodamine cleavage fluorescence. Potency, µM (highest dose often 57.1 µM), for inactives: at the highest dose activity change, negative = inhibition, hits mostly inhibitors. 390,000 compounds, 0.23% hits. AID 743255; further: on the % scale 0 is the no-effect control and ±100 the full control effect; nearly all actives have a fitted effect of over 60% in size
# Target sequence (O94782 whole entry, looked up): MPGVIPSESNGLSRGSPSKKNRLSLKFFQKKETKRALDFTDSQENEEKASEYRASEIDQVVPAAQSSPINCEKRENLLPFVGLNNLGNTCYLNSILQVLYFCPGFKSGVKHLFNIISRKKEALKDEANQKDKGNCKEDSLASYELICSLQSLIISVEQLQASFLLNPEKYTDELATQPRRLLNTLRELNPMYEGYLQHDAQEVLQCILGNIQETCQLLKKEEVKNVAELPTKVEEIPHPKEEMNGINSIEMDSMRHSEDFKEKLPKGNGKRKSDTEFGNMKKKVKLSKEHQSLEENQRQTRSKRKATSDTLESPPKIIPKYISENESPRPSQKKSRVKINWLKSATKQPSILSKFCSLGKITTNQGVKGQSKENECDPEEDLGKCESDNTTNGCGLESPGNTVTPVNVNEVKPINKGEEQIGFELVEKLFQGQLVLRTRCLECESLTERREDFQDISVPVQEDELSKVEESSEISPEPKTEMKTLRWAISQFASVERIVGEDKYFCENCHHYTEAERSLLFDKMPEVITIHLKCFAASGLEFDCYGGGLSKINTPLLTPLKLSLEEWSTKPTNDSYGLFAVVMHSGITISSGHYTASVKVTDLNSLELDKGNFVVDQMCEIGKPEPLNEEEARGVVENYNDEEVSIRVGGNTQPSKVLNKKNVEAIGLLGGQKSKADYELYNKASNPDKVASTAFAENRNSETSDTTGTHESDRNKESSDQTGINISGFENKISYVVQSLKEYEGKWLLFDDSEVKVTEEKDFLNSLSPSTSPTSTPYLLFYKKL
#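 Step one: compound is pinned into 1nM USP1/UAF1 in HEPES pH 7.8 buffer with TCEP. Step two: 15 min room-temperature incubation. Step three: Ub-Rho (150nM final) starts cleavage, tracked by fluorescence over six one-minute reads.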
# The depositor's hits bear a star; ? = inconclusive; nt = not tested or not shown; ! = not confirmed by another sample. The call rests on the fitted dose curve; in most records, active means well fitted curve in the direction sought with a large enough effect; inconclusive means small, poorly fitted or top-dose-only effect, or another doubt; inactive means no such curve, though single readings can be large; an effect the other way counts as inactive or inconclusive. Potency means the concentration at half of the fitted maximal effect.
SMILES,EPAC1 antag,VDR inh,EPAC1 ag,EPAC2 agonist,EPAC2 antag,USP1 inh
CC/C=C\C/C=C\C/C=C\C/C=C\C/C=C\C/C=C\CCC(=O)O,nt,32µM*!,nt,nt,nt,nt
CCCCS(=O)(=O)c1oc(-c2cccs2)nc1S(=O)(=O)c1ccc(F)cc1,nt,10µM*,nt,nt,nt,-22%
CCN(CC)S(=O)(=O)c1ccc(O)c(NC(=O)CN2CCc3ccccc3C2)c1,-1%,-15%,-11%,7%,2%,-20%
COc1ccc(CNC(=O)c2sc3nc4c(c(C(F)(F)F)c3c2N)CCC4)cc1OC,2%,40µM*,-7%,-5%,-8%,-8%
Nc1ccc(O)c(C(=O)O)c1,nt,45µM*!,nt,nt,nt,nt
COc1ccc(/C=N/NC(=O)COc2ccc3ccccc3c2)c(C(=O)O)c1OC,-7%,79µM*,-4%,6%,6%,-7%
CCOC(=O)c1c(CSc2ccccc2)n(C)c2cc(Br)c(OCC(O)CNC(CO)(CO)CO)cc12 (stereo unspecified),-11%,32%,7%,?,40µM*,?
Cc1c(NS(=O)(=O)c2ccccc2)cc(C(C)C)c(O)c1S(=O)(=O)c1ccc(Cl)cc1,nt,-2%,nt,nt,nt,-27%
COc1cc(/C=C(\C#N)c2nc3ccccc3s2)cc([N+](=O)[O-])c1O,79µM*,-17%,-7%,13%,?,-22%
Cc1cc(C)c2c(=O)n(CC(=O)Nc3ccc(Cl)cc3)sc2n1,-1%,40µM*,10%,-5%,4%,-12%
CCc1ccc2oc(-c3ccc(OC)cc3)cc(=Nc3cccc(C(=O)O)c3)c2c1,-11%,79µM*,-3%,-4%,?,-24%
COc1ccc(NC(=O)C(Cl)=C(Cl)Cl)cn1,4%,-20%,4%,7%,1%,-17%
Cc1ccc(NC2=CC(=O)c3sc(C)nc3C2=O)cc1,nt,-14%,nt,nt,nt,nt
Cc1ccc(NC(=O)c2cc(N3C(=O)C=CC3=O)ccc2N2CCOCC2)cc1Cl,-15%,45µM*,-20%,-10%,-1%,-21%
Cc1ccc(NC(=O)c2cccc(NC(=O)N3CCSc4ncccc43)c2)cc1Cl,nt,17%,nt,nt,nt,-28%
CCOC(=O)c1sc(N)c(C(=O)OC)c1C,-3%,-1%,3%,-2%,1%,-4%
COc1ccc(NC(=O)CSc2nc3nc(-c4cccs4)cc(C(F)(F)F)c3c(=O)[nH]2)c(OC)c1,32µM*,-7%,9%,-8%,-18%,-6%
Cc1ccc(C(=O)NNc2cc(N3CCCC3)nc(N3CCCC3)n2)cc1,0%,6%,0%,9%,-1%,14µM*
Cc1cc2nc3c(=O)n(C4CCCCC4)c(=O)[nH]c3nc2cc1N,237%,?,112µM*,?,40%,?
CCc1nc2c(OCc3ccc(OC)cc3)cccn2c1N(C)C(=O)c1ccc(OC)cc1,7%,nt,4%,16%,?,nt
CCOC(=O)c1csc(NC(=O)CSc2nnnn2-c2ccc(OC)cc2)n1,9%,1%,1%,6%,1%,16%
Cc1noc(C)c1-c1ccc2ncnc(NC3CCNCC3)c2c1,nt,45µM*,nt,nt,nt,nt
Cc1cccc(N2CCN(C(=O)Cn3sc4nc(C)cc(C)c4c3=O)CC2C)c1 (stereo unspecified),3%,16µM*,5%,18%,-1%,3%
Nc1c(S(=O)(=O)O)cc(Nc2ccc(Cl)cc2)c2c1C(=O)c1ccccc1C2=O,nt,32µM*,nt,nt,nt,nt
CN(C)/C=C1\Oc2ccc3ccccc3c2C1=O,-17%,0%,-3%,2%,-13%,-12%
SMILES,EPAC1 antag,VDR inh,EPAC1 ag,EPAC2 agonist,EPAC2 antag,USP1 inh
CCOC(=O)c1ccc(N2C(=O)CC(C(=O)OC)=C2C)cc1,3%,?,0%,3%,-1%,-26%
COc1ccc(-c2ccc(F)cc2)cc1C1C2C=CCC(C)C2C(=O)N1Cc1ccccc1 (stereo unspecified),nt,23%,nt,nt,nt,nt
CC(/C=C1\SC(=O)N(CCCC(=O)O)C1=O)=C\c1ccccc1,-3%,-13%,-9%,-4%,8%,-23%
N#C/C(=C\c1cccc([N+](=O)[O-])c1)C(=O)NCc1cccnc1,10%,?,-11%,-7%,9%,-26%
O=C(Nc1cccc(C(F)(F)F)c1)Nc1cc(Cl)ccc1C(=O)O,nt,50µM*,nt,nt,nt,nt
O=C1Oc2ccccc2C(=O)C1C(CC(O)c1ccc(-c2ccc(Br)cc2)cc1)c1ccccc1 (stereo unspecified),nt,32µM*,nt,nt,nt,nt
N#CC1=C(N)NC(=S)C(C(N)=O)C1c1ccc([N+](=O)[O-])cc1 (stereo unspecified),-3%,79µM*,0%,10%,-19%,-1%
Cc1cc(C)c(/C=C(\C#N)C(N)=S)c(C)c1,-21%,-25%,-1%,4%,-20%,-27%
Cc1ccccc1NC(=O)c1ccc([N+](=O)[O-])o1,11%,12%,-1%,3%,2%,-7%
CCOC(=O)N1CCN([N+]([O-])=NOc2cc(O/N=[N+](\[O-])N(CC)CC)c([N+](=O)[O-])cc2[N+](=O)[O-])CC1,nt,-15%,nt,nt,nt,nt
